Here are results for 5 molecules from PubChem BioAssay.

Structures are written as SMILES. Active and inactive are the calls of the source. Unless noted, the rule behind the calls is not given here.

A short description of assay [1]: compounds binding Alexa647 anti-His antibody – biochemical, small-molecule microarray, 635 nm fluorescence, artefact control for SMM control protein annotation, primary screen (AID 1128).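 Note: score merges feature fluorescence with signal-to-noise for each printed compound spot.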 The note with it: higher = more signal.
Assay [2] concerns Human papillomavirus type 1a E7 protein (residues 1-88). As to the kind of experiment: HPV1a E7 small-molecule binders, primary screen, biochemical, small-molecule microarray, residues 1-88, 635 nm (AID 1129). The note with it: small-molecule microarray binding, fluorescence 635 nm; higher = more signal.
The target in assay [3] is Focal adhesion kinase 1 (Homo sapiens) (UniProt Q05397). As to the kind of experiment: PTK2 protein binding on printed compound slides – biochemical, small-molecule microarray, 635/667 nm fluorescence, BSA, DTT, primary screen (AID 1130).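 Note: composite of spot emission at 667 nm and signal to noise over triplicate slides.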 The note with it: 635 nm fluorescence, higher = more signal.
Focal adhesion kinase 1 (Homo sapiens), sequence (Q05397 whole entry, looked up): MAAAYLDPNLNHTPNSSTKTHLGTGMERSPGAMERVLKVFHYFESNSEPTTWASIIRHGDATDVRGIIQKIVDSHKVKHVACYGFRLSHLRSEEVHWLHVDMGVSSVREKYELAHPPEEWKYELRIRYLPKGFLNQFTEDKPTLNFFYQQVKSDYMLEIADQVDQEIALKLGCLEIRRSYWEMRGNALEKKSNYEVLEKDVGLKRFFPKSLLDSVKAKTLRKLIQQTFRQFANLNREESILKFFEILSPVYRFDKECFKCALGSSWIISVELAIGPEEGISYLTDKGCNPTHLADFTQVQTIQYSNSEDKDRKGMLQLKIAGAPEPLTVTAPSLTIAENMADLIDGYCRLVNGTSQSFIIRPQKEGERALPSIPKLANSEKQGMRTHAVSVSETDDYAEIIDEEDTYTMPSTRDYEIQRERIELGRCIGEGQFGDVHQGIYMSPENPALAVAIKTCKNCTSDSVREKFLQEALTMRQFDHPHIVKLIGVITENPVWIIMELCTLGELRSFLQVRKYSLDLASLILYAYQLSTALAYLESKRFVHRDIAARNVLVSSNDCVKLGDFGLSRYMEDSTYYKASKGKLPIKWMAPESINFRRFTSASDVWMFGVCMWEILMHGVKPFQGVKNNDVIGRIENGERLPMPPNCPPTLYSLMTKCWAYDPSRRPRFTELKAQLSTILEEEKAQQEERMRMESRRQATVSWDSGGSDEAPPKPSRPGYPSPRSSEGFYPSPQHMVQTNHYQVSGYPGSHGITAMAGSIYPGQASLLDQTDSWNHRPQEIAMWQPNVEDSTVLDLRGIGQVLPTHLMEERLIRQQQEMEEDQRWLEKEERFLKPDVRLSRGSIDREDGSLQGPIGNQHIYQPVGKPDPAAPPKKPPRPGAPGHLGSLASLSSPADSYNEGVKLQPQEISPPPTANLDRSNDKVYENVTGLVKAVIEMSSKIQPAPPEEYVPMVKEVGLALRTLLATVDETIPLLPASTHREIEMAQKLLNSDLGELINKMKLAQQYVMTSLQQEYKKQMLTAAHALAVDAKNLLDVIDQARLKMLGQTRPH
In assay [4] the test system is Fibrinogen (Alexa647-labelled). In words: Alexa647-fibrinogen binding to printed small molecules – biochemical, small-molecule microarray, 635/667 nm fluorescence, artefact control for SMM control-protein annotation, profiling panel (AID 1131).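 Note: z-score merges 667 nm fluorescence with per-spot signal-to-noise over triplicate slides.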 The note with it: fibrinogen-A647 binding fluorescence, higher = more signal.
The target of assay [5] is Follistatin (Homo sapiens) (UniProt P19883). In words: FST protein binding to printed compounds – biochemical, small-molecule microarray, 635/667 nm fluorescence, primary screen (AID 1132). The note with it: 635 nm fluorescence, higher = more signal.
Follistatin (Homo sapiens), sequence (P19883 whole entry, looked up): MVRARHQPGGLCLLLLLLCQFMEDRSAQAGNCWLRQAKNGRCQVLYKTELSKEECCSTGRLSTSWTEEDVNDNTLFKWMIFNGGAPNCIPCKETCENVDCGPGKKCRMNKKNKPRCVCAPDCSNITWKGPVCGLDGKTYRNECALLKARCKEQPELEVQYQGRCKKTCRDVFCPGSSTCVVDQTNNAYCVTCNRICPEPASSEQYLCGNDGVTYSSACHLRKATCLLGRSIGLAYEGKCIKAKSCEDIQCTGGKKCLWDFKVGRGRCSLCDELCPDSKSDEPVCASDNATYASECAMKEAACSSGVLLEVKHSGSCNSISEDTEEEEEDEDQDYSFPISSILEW
Assay [6] deals with Fibroblast growth factor 2 (Homo sapiens) (UniProt P09038). In words: basic fibroblast growth factor binding to printed compounds – biochemical, small-molecule microarray, 635/667 nm fluorescence, primary screen (AID 1133). The note with it: FGF2, fluorescence 635/667, higher = more signal.
Fibroblast growth factor 2 (Homo sapiens), sequence (P09038 whole entry, looked up): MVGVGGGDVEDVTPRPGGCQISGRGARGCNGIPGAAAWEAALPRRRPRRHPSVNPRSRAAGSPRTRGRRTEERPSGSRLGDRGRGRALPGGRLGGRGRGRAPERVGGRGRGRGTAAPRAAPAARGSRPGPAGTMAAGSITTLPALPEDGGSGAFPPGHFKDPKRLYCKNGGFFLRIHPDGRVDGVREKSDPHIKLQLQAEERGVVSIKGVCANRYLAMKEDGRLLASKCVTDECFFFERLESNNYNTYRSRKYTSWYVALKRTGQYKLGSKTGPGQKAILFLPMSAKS
Assay [7] can be described thus: JC-1 mitochondrial potential readout, lung cancer cells – cell-based, A549, JC-1 fluorescence, basal, 24 h, 100 nL, profiling panel (AID 1138).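 Note: A549 lung adenocarcinoma cells under basal conditions with no added stimulus; test concentration not given here.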 The note with it: higher = more signal.
In another assay the test system is Lefty1. In words: Lefty1 protein binding to printed compounds – biochemical, small-molecule microarray, 635/667 nm fluorescence, primary screen (AID 1139). The note with it: fluorescence 635/667, higher = more signal.
Assay [8] has as its system wheat germ agglutinin (Triticum aestivum), Alexa647-labelled. As to the kind of experiment: Alexa647-WGA lectin binding to printed small molecules – biochemical, small-molecule microarray, 635/667 nm fluorescence, artefact control for SMM control-protein annotation, profiling panel (AID 1140).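 Note: score merges 667 nm feature emission with signal to noise over triplicate slides.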 The note with it: WGA-A647 binding, 635 nm fluorescence, higher = more signal.

Assay [9] has as its target Luciferin 4-monooxygenase (Photinus pyralis) (UniProt P08659). As to the kind of experiment: inhibition of purified Photinus pyralis luciferase – biochemical, luminescence, purified enzyme, 2006 set, primary screen (AID 1141).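 Note: cell-free assay with purified firefly luciferase at 100 ng per well in PBS; test concentration not given here.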 The note with it: purified firefly luciferase, SteadyGlo luminescence, 30 min; higher = more signal, called active from +8 up or from −8 down.
Assay [10] concerns Wnt5a (protein binding on small-molecule microarray). As to the kind of experiment: small molecules binding Wnt5a protein – biophysical, small-molecule microarray, 635/667 nm fluorescence, primary screen (AID 1142).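 Note: fluorescence read at 667 nm with signal to noise per printed feature.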 The note with it: 635 nm fluorescence, higher = more signal.
Assay [11] can be described thus: ATP-based viability of Huh7 replicon cells – cell-based, CellTiter-Glo luminescence, basal, 48 h, cytotoxicity control for HCV replication inhibitor project, primary screen (AID 1143).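 Note: Huh7 hepatoma cells carrying a hepatitis C replication reporter with no stimulus; test concentration not given here.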 The note with it: higher = more signal, called active from +8 up or from −8 down.
A short description of assay [12]: Pseudomonas biofilm growth suppression – PAO1 strain, BacTiter-Glo luminescence, LB-PBS, primary screen (AID 1144). The note with it: P. aeruginosa PAO1 biofilm, 12 h, higher = more signal.
Assay [13] is described as follows: basal CRE-LacZ reporter activity in PC12 – cell-based, unstimulated, primary screen (AID 1145). The note with it: no forskolin, luminescence, 4.5 h, higher = more signal, called active from +8 up or from −8 down.
The nature of assay [14]: forskolin-driven CRE-LacZ activity in PC12 – cell-based, CRE-LacZ reporter, forskolin-stimulated, primary screen (AID 1146).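 Note: PC12 cells with 6xCRE LacZ reporter stimulated by forskolin 10 µM; beta-galactosidase reporter signal reflecting CREB driven transcription.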 The note with it: luminescence, 4.5 h, higher = more signal, called active from +8 up or from −8 down.
Assay [15] has as its target Streptavidin (Streptomyces avidinii) (UniProt P22629). In words: compounds binding control protein streptavidin – biophysical, small-molecule microarray, 635/667 nm fluorescence, artefact control for SMM compound annotation, primary screen (AID 1147).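 Note: signal reflects streptavidin binding to arrayed compounds as a control protein.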 The note with it: higher = more signal.
Assay [16] is described as follows: probe aInhba binding on compound microarray – biochemical, small-molecule microarray, 635/667 nm fluorescence, primary screen (AID 1148).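 Note: score merges 667nm spot fluorescence with signal-to-noise for antibody binding to printed compounds.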 The note with it: higher = more signal.
In assay [17] the target is Torsin-1A (Homo sapiens) (UniProt O14656). In words: TOR1A wild-type binding on microarray – cell lysate, small-molecule microarray, lysate, 635/667 nm, primary screen (AID 1149). The note with it: COS7 hTOR1A-WT lysate, 635 nm fluorescence, higher = more signal.
Torsin-1A (Homo sapiens), sequence (O14656 whole entry, looked up): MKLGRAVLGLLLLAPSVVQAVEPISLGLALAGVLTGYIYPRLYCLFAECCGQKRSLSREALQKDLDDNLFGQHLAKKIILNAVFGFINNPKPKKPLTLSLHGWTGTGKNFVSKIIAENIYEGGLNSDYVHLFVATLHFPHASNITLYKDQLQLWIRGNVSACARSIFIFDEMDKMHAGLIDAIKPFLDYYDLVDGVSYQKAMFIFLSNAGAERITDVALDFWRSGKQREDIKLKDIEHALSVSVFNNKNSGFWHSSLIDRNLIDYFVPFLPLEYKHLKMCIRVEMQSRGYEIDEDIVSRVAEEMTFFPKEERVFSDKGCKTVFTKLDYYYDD
For assay [18] the target is unchanged. As to the kind of experiment: torsin A mutant lysate binding on microarrays – cell lysate, small-molecule microarray, COS7 lysate, 635/667 nm fluorescence, primary screen (AID 1150).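 Note: score pools 667 nm emission and signal to noise measuring lysate protein binding.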 The note with it: COS7 hTOR1A mutant lysate, 635 nm fluorescence, higher = more signal.
Assay [19] deals with Sonic hedgehog protein (Shh). As to the kind of experiment: Sonic hedgehog microarray binding compounds – biochemical, small-molecule microarray, 635/667 nm fluorescence, primary screen (AID 1151).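 Note: Shh protein binding to compounds spotted on small-molecule microarray slides; score combines spot fluorescence intensity with signal-to-noise across triplicate slides.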 The note with it: 635 nm fluorescence, higher = more signal.

Streptavidin (Streptomyces avidinii), sequence (P22629 whole entry, looked up): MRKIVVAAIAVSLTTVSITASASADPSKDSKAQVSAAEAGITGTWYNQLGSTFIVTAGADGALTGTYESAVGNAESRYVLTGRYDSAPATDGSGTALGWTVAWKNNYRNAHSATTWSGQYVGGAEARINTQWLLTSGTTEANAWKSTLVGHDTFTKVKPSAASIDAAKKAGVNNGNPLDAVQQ
Luciferin 4-monooxygenase (Photinus pyralis), sequence (P08659 whole entry, looked up): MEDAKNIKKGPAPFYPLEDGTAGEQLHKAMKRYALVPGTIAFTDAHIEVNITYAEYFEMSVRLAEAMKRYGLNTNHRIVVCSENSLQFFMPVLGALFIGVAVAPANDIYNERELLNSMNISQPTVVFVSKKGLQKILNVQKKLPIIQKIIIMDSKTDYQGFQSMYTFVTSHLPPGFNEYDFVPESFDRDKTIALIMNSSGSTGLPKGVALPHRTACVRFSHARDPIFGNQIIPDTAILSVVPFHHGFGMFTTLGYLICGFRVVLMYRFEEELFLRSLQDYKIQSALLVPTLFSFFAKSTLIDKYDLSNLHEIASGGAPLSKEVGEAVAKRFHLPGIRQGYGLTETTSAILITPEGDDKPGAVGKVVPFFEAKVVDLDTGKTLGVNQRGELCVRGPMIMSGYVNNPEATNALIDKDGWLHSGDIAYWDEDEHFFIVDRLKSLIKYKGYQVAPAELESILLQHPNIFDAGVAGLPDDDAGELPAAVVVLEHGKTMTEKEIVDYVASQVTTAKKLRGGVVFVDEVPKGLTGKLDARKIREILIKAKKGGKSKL

For the molecule `CC(C)C(O)C1C=CC2C(=O)NC(=O)C2N1Nc1ccc(Cl)cc1Cl` (stereo not given), the composite z-score in [1] was 1.03; in [2], 1.19; in assay [3] it was 1.08; in assay [4] it was 0.921; in assay [5] it was 0.345; in assay [6], -0.292. The composite z-score is -0.556 with Lefty1; 1.35 in [8]; -0.0055 in assay [10]; -0.204 in assay [15]; -0.0791 in assay [16]; 0.41 with Torsin-1A (Homo sapiens) [17]. Further, the composite z-score came to 0.794 in the assay with Torsin-1A (Homo sapiens) [18] and 0.292 in assay [19]. In addition, the z-score in assay [7] is -0.518; in assay [9], -0.089 (inactive); in assay [11], -0.158 (inactive); in assay [12] it was 0.0631 (inactive); in assay [13], 0.246 (inactive); in [14] it was 0.0675 (inactive).
On to `O=C1N(Cc2ccccc2)c2ccccc2[C@@H]2OC(c3ccc(OCCCO)cc3)=N[C@]12CCS(=O)(=O)c1ccccc1`, for which the composite z-score worked out at 0.218 in assay [1]; 1.2 in assay [2]; 0.564 in assay [3]; 0.92 in assay [4]; 1.15 in assay [5]; 0.311 in assay [6]. Also, the composite z-score with Lefty1 is 0.0829; in [8], 1.19; in [10], 0.443; in assay [15], 0.209; in assay [16] it was -0.0719; with Torsin-1A (Homo sapiens) [17], 0.216. Also, the composite z-score in the assay with Torsin-1A (Homo sapiens) [18] was 0.726; in assay [19], 0.695. Moreover, the z-score in [7] was -0.311; in assay [9], -1.45 (inactive); in [11], -2.24 (inactive); in assay [12] it was -0.19 (inactive); in assay [13], 3.13 (inactive); in assay [14], -0.406 (inactive).
As to `C=CCN1C(=O)[C@]2(O[C@H](CCn3cc([C@H](O)c4ccccc4)nn3)[C@@H]([Si](C)(C)c3ccc(OC)cc3)[C@@H]2C)c2cc(N3CCC3=O)ccc21`, the composite z-score in assay [1] was 0.211; in assay [2], 1.16; in assay [3], 0.309; in [4], -0.713; in assay [5], 1.28; in assay [6], 0.792. In addition, the composite z-score in the assay on Lefty1 is 1.2; in [8], 0.386; in [10] it was 0.979; in assay [15], -0.0806; in [16] it was 0.481; in the assay with Torsin-1A (Homo sapiens) [17], 0.279. Also, the composite z-score with Torsin-1A (Homo sapiens) [18] is 0.398; in [19], 2.08. Besides, the z-score was 1.37 in assay [7]; 0.114 (inactive) in assay [9]; -4.37 (inactive) in [11]; -0.549 (inactive) in assay [12]; 2.37 (inactive) in [13]; -0.229 (inactive) in assay [14].
On to `CCCC[C@@H]1C[C@H]1[C@@H](NC(=O)c1ccco1)c1ccc(-c2ccccc2)cc1`, for which the composite z-score was 0.633 in assay [1]; 0.665 in [2]; 0.218 in assay [3]; -0.275 in [4]; 0.038 in assay [5]; -0.199 in assay [6]. Further, the composite z-score was -0.0072 with Lefty1; 0.124 in assay [8]; -0.0076 in [10]; 0.483 in assay [15]; 0.033 in assay [16]; 0.618 with Torsin-1A (Homo sapiens) [17]. For the same molecule, the composite z-score is 0.952 in the assay with Torsin-1A (Homo sapiens) [18] and -0.308 in [19]. For the same molecule, the z-score was -1.12 in assay [7]; 1.01 (inactive) in assay [9]; -2.51 (inactive) in [11]; 0.0577 (inactive) in assay [12]; 0.766 (inactive) in assay [13]; 0.576 (inactive) in assay [14].
As for `C=C(COC)/C(=C/C[C@@H](OC(C)=O)c1ccc(OCCO)cc1)c1cnc2ccccc2c1`, the composite z-score was 0.616 in assay [1]; 0.328 in assay [2]; -0.514 in assay [3]; 0.869 in assay [4]; 1.41 in [5]; 1.55 in [6]. Also, the composite z-score in the assay on Lefty1 is 1.29; in assay [8] it was 0.857; in assay [10] it was 0.837; in assay [15], 1.36; in assay [16], -0.0403; in the assay with Torsin-1A (Homo sapiens) [17], -0.148. In addition, the composite z-score came out at 0.647 with Torsin-1A (Homo sapiens) [18] and 1.75 in assay [19]. The z-score is 0.379 in [7]; -0.846 (inactive) in [9]; -2.22 (inactive) in assay [11]; -0.826 (inactive) in assay [12]; 3.77 (inactive) in assay [13]; -0.861 (inactive) in [14].
